Bioassay records as filed in PubChem.
Sampled rows, rich in hits. Any-hit rate of the full collection: about 7.5%.
NPC1 prom act: activates the NPC1 promoter | 320,000 tested, 2.4% active | Potency, µM (top dose mostly 9.22 µM), inactives show top-dose activation, actives largely listed as activators | Huh7 NPC1 promoter luciferase reporter, 24 h; note: % of control where 0% means no effect; nearly all actives have a fitted effect of over 60% in size
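Stably transfected Huh7 (NPC1 promoter→luciferase), 1500 cells/well in Opti-MEM + 10% FBS, 2 h settle, then compound 24 h at 37 °C. Luminescence after 10 min with Amplite reagent.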
SMN2 splice up: increases expression of the SMN2 splice variant | 210,000 tested, 2.8% active | Potency, µM (series often up to 46.1 µM), for the others: at the top dose activity change, positive = activation, actives largely listed as activators | HEK293 SMN2-luciferase splicing reporter, luminescence, 30-36 h; note: % of control where 0% means no effect; nearly all actives have a fitted effect of over 55% in size
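HEK293 cells carry an SMN2 […]–luciferase reporter in which exon 7 inclusion puts luciferase in frame. Cells were plated 10-12 h before compound addition, then incubated 30-36 h at 37C. ONE-Glo luminescence was read; sodium butyrate at 4.5 mM final served as control.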
ELG1 genotox: inducers of genotoxicity in HEK293T ELG1-luciferase cells; Potency, µM (doses to about 46 µM), inactives show at the top dose activity change, positive = activation, actives largely listed as activators; 330,000 tested, 1.3% active; HEK293T ELG1-luciferase reporter, luminescence, 16 h; note: % of control where 0% means no effect; nearly all actives have a fitted effect of over 60% in size
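HEK293T cells expressing luciferase-tagged ELG1 were treated with compound or DMSO for 16 hr at 37°C. Luciferase activity was then read after 30 min with ONE-Glo at room temperature; rising signal flags genetic stress.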
Rab9 promoter act: Rab9 promoter activation; Huh7 Rab9 promoter-luciferase reporter, luminescence, 24 h; Potency, µM (top dose mostly 9.22 µM), inactives show at the highest dose activation, negative = inhibition, hits mostly activators; 320,000 tested, 2.8% active; AID 485297; note: % of control where 0% means no effect; nearly all actives have a fitted effect of over 60% in size
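Luciferase signal after 10 min detection reagent at ambient indicates Rab9 promoter upregulation; stably transfected Huh7 cells were treated 24 h with compound in DMSO at 37 °C, 5% CO2.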
Luc counter: Kinase-Glo luciferase inhibition (counter-screen); Kinase-Glo luciferase, ATP luminescence, 8 min; Q27757; 200,000 tested, 0.28% active; Potency, µM (series often up to 38.3 µM), for the others: at the highest dose activity change, negative = inhibition, actives largely listed as inhibitors; AID 1379; note: % is set by controls: 0 for no effect and ±100 for the full control effect; nearly all actives have a fitted effect of over 60% in size
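Substrate mix (final 50 mM imidazole pH 7.2, 50 mM KCl, 7 mM MgCl2, 10 uM ATP, 0.01% Tween 20, 0.05% BSA) plus pin-tool compound, then Kinase-Glo detection mix; 8 min ambient, luminescence read.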
FLuc modulator: inhibits or activates purified firefly luciferase, miR-21 counter-screen. P08659. purified FLuc, Km substrates, luminescence inhibition. Potency, µM (doses to about 57.5 µM), without a hit: at the top dose activity change, negative = inhibition, most hits filed as inhibitors. 360,000 tested, 6.9% active. AID 588342;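 note: plate controls were vehicle for no effect and reference inhibitor for full effect; nearly all actives have a fitted effect of over 55% in size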
Target sequence (P08659 whole entry, looked up): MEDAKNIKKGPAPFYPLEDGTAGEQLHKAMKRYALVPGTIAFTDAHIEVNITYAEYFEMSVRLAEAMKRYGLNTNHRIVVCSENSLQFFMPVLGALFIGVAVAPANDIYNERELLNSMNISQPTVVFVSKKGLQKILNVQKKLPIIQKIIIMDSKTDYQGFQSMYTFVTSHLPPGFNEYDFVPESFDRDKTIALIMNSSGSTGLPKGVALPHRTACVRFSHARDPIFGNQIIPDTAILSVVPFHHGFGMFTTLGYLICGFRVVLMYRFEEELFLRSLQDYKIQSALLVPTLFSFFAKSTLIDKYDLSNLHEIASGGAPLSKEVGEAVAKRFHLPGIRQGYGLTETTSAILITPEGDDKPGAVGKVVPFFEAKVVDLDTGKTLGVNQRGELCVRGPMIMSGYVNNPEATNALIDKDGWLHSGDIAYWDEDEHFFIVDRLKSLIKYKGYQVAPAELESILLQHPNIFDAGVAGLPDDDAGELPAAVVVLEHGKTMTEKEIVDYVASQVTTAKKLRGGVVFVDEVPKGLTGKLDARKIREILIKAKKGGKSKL
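Biochemical qHTS of compounds, final roughly 60 µM downward over six points, against 10 nM purified firefly luciferase using Km concentrations of substrates (10 uM D-luciferin, 10 uM ATP) in Tris acetate pH 7.5 buffer; luminescence output.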
* = called active by the depositor; ? = inconclusive; / = no result given; [ ] = dose if it differs, or a comment. Calls come from the whole dose curve; as a rule, active = well fitted curve in the direction sought with a large enough effect; inconclusive = small, poorly fitted or top-dose-only effect, or another doubt; inactive = no such curve, though single readings can be large; an effect the other way counts as inactive or inconclusive. Potency is the fitted concentration of half-maximal effect.

SMILES	NPC1 prom act	SMN2 splice up	ELG1 genotox	Rab9 promoter act	Luc counter	FLuc modulator
CCOC(=O)C1CCCN(C(=O)CN2C(=O)c3ccccc3C2=O)C1 (stereo unspecified)	-1%	18%	-6%	18%	-8%	0%
C=CCNc1oc(-c2ccc(Cl)cc2)nc1C#N	/	/	-1%	/	/	/
COc1ccc(/C=C/C(=O)c2ccc(NC(=O)c3cccs3)cc2)cc1OC	?	16µM*	?	?	4%	13µM*
Cc1nc2c(ccc3nc(NC(=O)c4ccc5c(c4)OCCO5)sc32)s1	0.32µM*	?	?	0.71µM*	-9%	0.21µM*
CC(SCc1cc(=O)n2c([nH]c3ccccc32)c1C#N)C(=O)O (stereo unspecified)	5%	-16%	-4%	-7%	10%	?
COc1ccc(C(=O)CNc2cccc(F)c2)cc1	?	/	?	11%[1.84 µM]	/	11µM*
O=C(CCC(=O)N1CCN(c2ccc(F)cc2)CC1)N1CCN(c2ccc(F)cc2)CC1	-4%	/	-8%	-2%	/	4%
Cc1ccc2nc(C)cc(C(=O)OCC(=O)Nc3cccnc3Cl)c2c1	1%	7%	2%	5%	-2%	0%
CCn1nc(C(=O)Nc2ccc(S(=O)(=O)Nc3nccs3)cc2)c2ccccc2c1=O	0%	14µM*	5%	1%	1%	4%
O=C(Nc1ccc(F)cc1F)c1ccc2c(c1)CCN2S(=O)(=O)c1ccc(Cl)cc1	/	2%	/	/	/	4%
Fc1ccccc1CSc1ccc(-c2ccco2)nn1	2.2µM*	18µM*	?	1.6µM*	-3%	6µM*
O=C(Nc1ccc2c(c1)OCO2)c1cc(-c2ccccc2Cl)on1	2.5µM*	/	9.2µM*	1.6µM*	/	5.4µM*
COc1cc(/C=N/Nc2nn3cnnc3c3ccccc23)ccc1O	14%	10%	1%	8%	13µM*	2.7µM*
Cc1c(Cl)cccc1NC(=O)c1ccc(NC(=O)N2CCSc3ncccc32)cc1	/	/	/	/	/	2%
COc1cccc(NC(=O)Nc2ccc3nc(C)c(C)nc3c2)c1	23%	/	-7%	26%	/	?
O=C(Nc1nc2cc3c(cc2s1)OCCO3)c1ccco1	?	/	?	0.79µM*	/	0.11µM*
Cc1ccc(-c2cc(=O)c3ccccc3[nH]2)cc1	19%	12%	10%	?	0%[39.9 µM]	19µM*
Cn1c2ccccc2c2nnc(NN)nc21	3%	/	4%	-6%	/	-11%
COc1ccc(CNC(=O)c2ccc3c(c2)N(Cc2cc(C)ccc2C)C(=O)CS3)cc1	/	-1%	/	/	/	-2%
COc1cccc2sc(Nc3nc4ccc(NC(C)=O)cc4s3)nc12	7%	-14%	-13%	0%	-5%	?
COc1ccc(-c2noc(CN3CCN(C(=O)c4cccs4)CC3)n2)c(OC)c1OC	1%	/	3%	0%	/	4%
COc1ccc(Nc2ncnc3sc(-c4ccccc4)cc23)cc1OC	1%	-6%	0%	0%	3%	12µM*
Fc1c(F)c(F)c(N=Cc2ccc3ncccc3c2)c(F)c1F	-4%	-28%	8%	-2%	-3%	6.7µM*
Cc1cc(C)cc(NC(=O)c2ccc(CSc3nnc(C)s3)cc2)c1	3%	0%	8%	10%	-4%	7.6µM*
COc1ccccc1C(=O)NCc1ccc2c(c1)CCN2C(=O)c1cccc(C)c1	/	/	/	/	/	-7%
SMILES	NPC1 prom act	SMN2 splice up	ELG1 genotox	Rab9 promoter act	Luc counter	FLuc modulator
O=C(Nc1ccc2c(c1)OCCO2)c1cnn(-c2ccccc2)n1	?	/	?	2.8µM*	/	4.8µM*
Cc1ccc(C)c2nc3sc(C(=O)O)cc3cc12	-6%	-18%	3%	-1%	-1%	24µM*
Cc1cccc(NC(=O)c2sc3nc(-c4ccccc4)cn3c2C)c1C	/	/	/	/	/	-4%
COc1ccc2nc(NC(=O)c3ccccc3C(=O)O)sc2c1	-2%	/	2%	0%[1.84 µM]	/	9.5µM*
N/C(=N\OC(=O)c1ccco1)c1cccnc1	7%	7%	?	-2%	-7%	?
COc1ccc(N(Cc2cccs2)C(=O)Nc2ccccc2)cc1	/	/	/	/	/	-14%
CCC(C)(C)NC(=O)C(c1cccc(OC)c1OC)N(CCOC)C(=O)CCC(=O)Nc1cc(C)on1 (stereo unspecified)	-3%	/	1%	-6%	/	3%
Oc1cc(Nc2ccc(N3CCCCC3)cc2)cc2cccnc12	-35%	/	/	-38%	/	?
COc1ccccc1CNC(=O)Cc1c(C)c2c(cc(C)c3c(C)coc32)oc1=O	/	-1%	/	/	/	-2%
COc1cc(OC)cc(C(=O)Nc2cccc(-c3ccc4nncn4n3)c2)c1	-7%	1%	-4%	-9%	3%	0%
O=C(COc1ccc2ccccc2c1Br)N1CCCC1	19%	/	?	?	/	?
Cc1cccc(C(=O)Nc2cccc(C(=O)N/N=C/c3ccccn3)c2)c1	0%	/	0%	-5%	/	19µM*
Cc1ccccc1CNC(=O)CN1C(=O)C2CCCCN2c2ccc(C(=O)N3CCCC3)cc21 (stereo unspecified)	/	/	/	/	/	-8%
Cc1ccc(NC(=O)c2ccccc2O)cc1	2µM*	2.8µM*	?	0.63µM*	-4%	0.95µM*
CSCc1c(C(=O)Nc2ccc3c(c2)OCO3)oc2ccccc12	-26%	/	11%	19%	/	19µM*
C/C(=N\NC(=O)c1ccc(Br)cc1)c1cccc(NC(=O)c2cccnc2)c1	15%	?	0%	21%	-3%	12µM*
COc1ccccc1P(=O)(c1ccccc1)c1ccc([N+](=O)[O-])cc1 (stereo unspecified)	-2%	/	-2%	-3%	/	1%
Cc1ccc(C(=O)Nc2ccccc2C(=O)N2CCCCCC2)cc1	1%	/	-1%	0%	/	-16%
Cc1ccc(NC(=O)N2CCC(C(=O)c3ccc(F)cc3)CC2)cc1	0%	/	-10%	0%	/	-16%
CC(=O)Nc1ccc(-c2csc(NCc3ccccc3)n2)cc1	22%	17%	?	?	6%	19µM*
COc1ccc(-c2ccc(CCC(=O)O)o2)cc1	18%	/	12%	18%	-3%	5.4µM*
COc1ccc(SCCN2CC[C@@H](C)CCC2=O)cc1	15%	/	7%	18%	/	?
COC(=O)c1sc2cccc(F)c2c1S(=O)(=O)NCc1ccc(F)cc1	/	/	/	/	/	0%
O=C(CCCOc1ccccc1)N1CCN(c2ccccc2)CC1	3.5µM*	?	9.2µM*	2.8µM*	-3%	9.5µM*
N=C1/C(=C\c2ccc(SCc3ccccc3)o2)C(=O)N=C2SC=NN12	-6%	8%	3%	-4%	3%	13µM*
CCOC(=O)c1c(C)[nH]c(C(=O)C(C)Sc2ccc(Cl)cc2)c1C (stereo unspecified)	14%	2%	1%	?	-3%	27µM*
